# Test results reported in article PMC4336329 (PLoS ONE, 2015).
# Hit rate of the full screen: of about 310,000 compounds, about 14,000 (4.5%) showed an effect of 50% or more. The effect is printed as a negative number. Many of the other results were omitted from the sample, so strong results are more common in it than they were.
# Target: human ether-à-go-go-related gene (hERG) potassium channel (human, UniProt Q12809)
# Test: primary screen, population patch clamp on CHO cells stably expressing hERG; higher = less effect of the substance
# 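Also: peak tail current of the secondary pulse compared with the same well before compound.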
# human ether-à-go-go-related gene (hERG) potassium channel, sequence (Q12809 whole entry, looked up): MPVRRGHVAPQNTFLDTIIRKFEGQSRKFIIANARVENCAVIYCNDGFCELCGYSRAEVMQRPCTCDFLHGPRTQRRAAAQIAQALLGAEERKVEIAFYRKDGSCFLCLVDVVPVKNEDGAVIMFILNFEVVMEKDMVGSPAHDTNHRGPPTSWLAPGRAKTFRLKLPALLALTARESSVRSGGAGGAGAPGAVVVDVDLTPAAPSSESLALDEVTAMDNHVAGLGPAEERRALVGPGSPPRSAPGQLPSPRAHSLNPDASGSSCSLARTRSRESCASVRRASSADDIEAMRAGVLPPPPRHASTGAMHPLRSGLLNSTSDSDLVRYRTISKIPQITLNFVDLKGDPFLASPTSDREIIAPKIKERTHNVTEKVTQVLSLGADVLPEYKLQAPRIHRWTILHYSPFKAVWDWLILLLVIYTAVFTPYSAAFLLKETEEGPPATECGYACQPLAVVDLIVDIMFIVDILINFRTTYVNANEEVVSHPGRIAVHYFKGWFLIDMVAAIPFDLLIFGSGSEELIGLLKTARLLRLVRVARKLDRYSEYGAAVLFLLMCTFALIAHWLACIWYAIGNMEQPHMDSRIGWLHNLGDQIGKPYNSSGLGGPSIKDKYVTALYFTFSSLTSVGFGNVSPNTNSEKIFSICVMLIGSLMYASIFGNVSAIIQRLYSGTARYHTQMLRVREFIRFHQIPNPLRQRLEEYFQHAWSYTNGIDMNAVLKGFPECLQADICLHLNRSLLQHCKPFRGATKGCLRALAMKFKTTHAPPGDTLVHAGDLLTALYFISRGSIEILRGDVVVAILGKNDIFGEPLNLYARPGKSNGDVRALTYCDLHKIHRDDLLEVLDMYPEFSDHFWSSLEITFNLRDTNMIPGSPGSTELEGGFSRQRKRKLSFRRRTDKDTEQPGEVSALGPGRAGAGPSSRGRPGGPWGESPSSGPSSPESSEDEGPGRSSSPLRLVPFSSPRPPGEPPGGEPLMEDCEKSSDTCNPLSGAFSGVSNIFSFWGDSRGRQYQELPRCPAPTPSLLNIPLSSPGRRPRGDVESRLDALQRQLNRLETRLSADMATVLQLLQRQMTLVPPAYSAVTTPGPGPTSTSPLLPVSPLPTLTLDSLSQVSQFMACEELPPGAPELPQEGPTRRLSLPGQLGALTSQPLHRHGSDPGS
row,Compound,"hERG current change (%, negative = inhibition) at 10uM"
1,Cc1ccccc1NC(=S)N(CCCN1CCC(C)CC1)Cc1ccco1,-47.9%
2,Cc1ccc(NC(=S)N(CCN2CCOCC2)Cc2cc3cc4c(cc3[nH]c2=O)OCCO4)cc1,-14.3%
3,O=C1C2CCCN2C(=O)N1CCCN1CCN(c2ccc([N+](=O)[O-])cc2)CC1 (centres unmarked),-68.3%
4,CCN(c1ccccc1)S(=O)(=O)c1ccc2ccccc2c1,-3.29%
5,COc1ccc(CN2CC(C(=O)NCCCOC(C)C)CC2=O)cc1 (centres unmarked),0.406%
6,Cc1ccc2c(c1)N(Cc1ccc3c(c1)OCO3)C(=O)C(C)O2 (centres unmarked),-13.5%
7,COC(=O)c1c2c(nc3ccccc13)CCC2,-3.81%
8,COc1ccc(NC(=O)CC(c2ccc(F)cc2)c2ccc(OC)cc2)cc1 (centres unmarked),23%
9,N#CC(CCN1CCOCC1)(c1ccccc1)c1ccccc1,-20.8%
10,Cc1ccc(OCCSc2nnc(-c3ccncc3)n2C)cc1,-28.9%
11,O=C(O)c1cccc(N2C(=O)c3cccc4cccc(c34)C2=O)c1,12.7%
12,COc1ccc(/C=C2\CCn3c2nc2cc(C(=O)O)ccc2c3=O)cc1,9.07%
13,CCCCOc1ccc(C(=O)Nn2cnnc2)cc1,-0.225%
14,NC(=O)C1CCN(C(=O)COc2ccc3ccccc3c2)CC1,18.2%
15,COc1ccccc1C(=O)NCC(=O)N1CC=C(c2ccccc2)CC1,6.76%
16,CCC(C)(C)NC(=O)CN(C(=O)CCC(=O)Nc1ccccn1)c1ccc(F)c(Cl)c1,-1.31%
17,CC(NC(=O)c1ccc(Cl)cc1)c1nnc(SCC(=O)NC2=NCCS2)n1C (centres unmarked),22.3%
18,O=C(CN(Cc1ccco1)C(=O)c1ccc(Cl)cc1)Nc1c(Cl)cc(Cl)cc1Cl,7.76%
19,Cn1c(SCC(=O)N2CCCCC2)nc2cccnc21,22.2%
20,Cc1c(C(=O)N(C)CCC#N)oc2ccc(S(=O)(=O)N3CCOCC3)cc12,10.1%
21,Cc1nnc2c(NC3CCCCC3)nc3ccccc3n12,1.89%
22,COc1ccc(N=C2SCC(c3ccc([N+](=O)[O-])cc3)=NN2CCO)cc1,-53.1%

row,Compound,"hERG current change (%, negative = inhibition) at 10uM"
1,COC(=O)c1ccc2c(=O)n(-c3ccccc3)c(SCN3C(=O)c4ccccc4C3=O)nc2c1,11%
2,CCOc1ccc(C2/C(=C(\O)c3ccc4c(c3)OCCO4)C(=O)C(=O)N2CCCN2CCOCC2)cc1OC (centres unmarked),3.69%
3,Cc1cc(OCCSc2nnc(-c3cccs3)n2C)ccc1Cl,-22.5%
4,Cc1nc2cc(NC(=O)c3ccc([N+](=O)[O-])s3)ccc2s1,-9.99%
5,CC(NC(=S)NCCc1ccccc1)C(c1cccs1)N1CCN(Cc2ccccc2)CC1 (centres unmarked),-41.3%
6,CCOc1cc(S(=O)(=O)NCCCn2ccnc2)ccc1Cl,-64%
7,O=C(c1ccccc1F)N1CCc2ccccc21,-7.14%
8,N#Cc1ccc(C2=CC(=O)C[C@H](c3ccc(Cl)cc3)C2)cc1,-71.9%
9,Cc1[nH]n(-c2ccccc2)c(=O)c1-c1ccc(Cl)cc1,9.3%
10,CCc1ccc(NC(=O)Nc2ccncc2)cc1,-20.9%
11,OCC[C@@H]1C[C@H](O)[C@@H](O)[C@]2(CCCCO2)O1,21.2%
12,CCCn1c(SCC(=O)Nc2nnc(C)s2)nnc1-c1ccoc1C,3.4%
13,Cc1ccccc1CCN1CCCC(CN(C)C(=O)C(=O)c2ccco2)C1 (centres unmarked),-70.1%
14,Cc1ccc2c(c1)N(C)/C(=C/c1cccc[n+]1C)S2.[I-],-47.5%
15,COc1cc(OC)c(OC)cc1CN1CCN(C(=O)Cc2ccccc2)CC1.O=C(O)C(=O)O,5.5%
16,Cc1cccc(N(CC(O)CN(C)C)S(=O)(=O)c2ccccc2)c1.Cl (centres unmarked),-63%
17,CC1(C)CC(NCCC(c2ccccc2)c2ccco2)CCO1 (centres unmarked),-52.5%
18,COC(=O)c1c(N2C(=O)[C@H]3[C@@H](C2=O)[C@]2(C(=O)Nc4c2ccc(C)c4C)N2CCC[C@@H]32)sc(C)c1C,15.4%
19,CN(C)C(=O)CCC(=O)N1CCCC(N2CCN(c3cccc(C(F)(F)F)c3)CC2)C1 (centres unmarked),-12.3%
20,Cc1ccc(C(=O)N2CCN(c3ccc([N+](=O)[O-])cc3)CC2)o1,-80.2%
21,COc1ccc(C(=O)COC(=O)CNC(=O)C2CCCCC2)c(OC)c1,-11%
22,COc1ccc(CNC(=O)C2(CC3CC(c4ccccc4)=NO3)CCN(C(=O)CCCCCBr)CC2)cc1 (centres unmarked),-76.9%

row,Compound,"hERG current change (%, negative = inhibition) at 10uM"
1,COc1ccccc1NC(=O)Cn1c(=O)oc2cc(S(=O)(=O)N3CCCC3)ccc21,16.6%
2,c1cnc2ccc(C(c3nnnn3C3CCCC3)N3CCN4CCCC4C3)cc2c1 (centres unmarked),-45.2%
3,CCn1c(-c2cc(OC)c(OC)c(OC)c2)n[nH]c1=S,12.1%
4,O=C(N/N=C/c1ccco1)c1cc(-c2ccccc2)nc2ccccc12,2.45%
5,O=C(NCc1ccncc1)C1CCCN(S(=O)(=O)c2ccc(Br)cc2)C1 (centres unmarked),-77.5%
6,Cc1ccc(NC(=O)c2cc([N+](=O)[O-])ccc2N2CCOCC2)cc1C,-42.3%
7,CCCc1cc(=O)[nH]c(SCC(=O)Nc2c(C)cccc2C)n1,6.31%
8,COc1ccc(CN=C2NC(=O)CC(C(=O)Nc3cc(C)cc(C)c3)S2)cc1 (centres unmarked),-18.4%
9,O=C(C1CCCN(S(=O)(=O)c2ccc(Br)cc2)C1)N1CCOCC1 (centres unmarked),-13.8%
10,Cc1cc(S(=O)(=O)Nc2ccc(C(=O)NCC3(N(C)C)CCCCC3)cc2)ccc1F,-49.2%
11,Cl.O=C(NCCN1CCOCC1)c1cn(-c2ccccc2)nc1-c1cccs1,-25.6%
12,COc1ccc(NC(=O)C2Cc3ccccc3O/C2=N\O)cc1 (centres unmarked),13.8%
13,Cc1csc(N)n1,7.04%
14,CNC(=O)c1c(NC(=O)c2ccc(S(=O)(=O)N3CCCC3)cc2)sc2c1CCN(C(C)C)C2,2.7%
15,Cc1c(Cl)c([N+](=O)[O-])nn1CC(=O)N1CCN(C23CC4CC(CC(C4)C2)C3)CC1,19.9%
16,CCOC(=O)N1CCC(NC(=O)C2CCCN(C(=O)c3cc4sccc4n3C)C2)CC1 (centres unmarked),-5.34%
17,Cn1cc(CN2CCN(Cc3ccccc3)CC2)c(-c2cccc(Cl)c2)n1,-53%
18,O=C(NCCc1ccccn1)c1ccc(OC2CCN(CCc3ccccc3)CC2)cc1,-41.9%
19,O=C(O)/C=C\c1cccc(-n2cnnn2)c1,-1.3%
20,CN(CC(=O)Nc1ccc(F)cc1)C(=O)COc1ncnc2ccccc12,-19.3%
21,CCOc1ccc(C(Nc2ccc(C)cc2)P2(=O)OCC(C)(C)CO2)cc1 (centres unmarked),4.67%
22,Cn1c(SCC(=O)N2CCN(Cc3ccccc3)CC2)nnc1-c1ccncc1,-2.39%

row,Compound,"hERG current change (%, negative = inhibition) at 10uM"
1,COc1cccc(N(CC(=O)NCC2CCCO2)C(=O)CNS(=O)(=O)c2ccccc2)c1 (centres unmarked),23.1%
2,O=C(N/C=N/O)C(c1ccccc1)c1ncc(C(F)(F)F)cc1Cl (centres unmarked),3.35%
3,COc1ccc(N2CCN(C(=O)CCSCc3ccccc3F)CC2)cc1,-28.1%
4,COc1cc(CN2CCC(n3nccc3NC(=O)CCCc3ccccc3)CC2)ccc1F,-66.5%
5,Cc1cc(=O)n2c3ccccc3n(C)c2n1,9.7%
6,CCn1c(C(=O)N2CCC(C(=O)NCc3cccs3)CC2)cc2sccc21,-63%
7,c1ccc(-c2cn(C[C@H]3CC[C@@H]([C@@H]4CC[C@H](Cn5cc(-c6ccccn6)nn5)O4)O3)nn2)nc1,-6.73%
8,CCN1CCN(c2ccc(S(=O)(=O)N3CCCCC3)cc2NC(=O)COc2cc(C)ccc2Cl)CC1,-14.1%
9,CN(C)CCCN(C(=O)CCc1ccccc1)c1nc2ccc(Cl)cc2s1.Cl,-24.4%
10,COc1ccc(OCCCC(=O)NNC(=O)CCN2CCN(c3ccccc3)CC2)cc1,7.89%
11,COc1ccc(CNC(=O)CCc2nnc3ccc(N4CCC5(CC4)OCCO5)nn23)cc1,15.1%
12,CC(C)C[C@@H](C(=O)N[C@@H](C(=O)O)c1ccccc1)N1C(=O)N2CCc3c([nH]c4ccccc34)[C@@]2(C)C1=O,-6.67%
13,O=C(NCC(c1cccnc1)N1CCN(c2ccccc2)CC1)OCc1ccccc1 (centres unmarked),-45.9%
14,O=C(N/N=C/c1ccc(-c2cccc(C(F)(F)F)c2)o1)c1ccccc1Br,3.21%
15,CCN1CC2C3CCC(C)(O3)C2C1 (centres unmarked),-73.1%
16,Cc1cc(C)cc(NC(=O)C2CCN(C(=O)[C@@H]3Cc4ccccc4CN3)CC2)c1,-67.7%
17,Cc1ccc(C(=O)Nc2ccc(C)c(S(=O)(=O)Nc3ccccc3Cl)c2)s1,-6.43%
18,O=C(CN1CCCCC1)Nc1cc(Cl)ccc1Cl,-0.685%
19,CCOc1cc(N2CCOCC2)c(OCC)cc1NC(=O)CCS(=O)(=O)c1ccc(Cl)cc1,-35.5%
20,COc1ccc(S(=O)(=O)N2CCOC2CNC(=O)C(=O)NCc2ccncc2)cc1OC (centres unmarked),10.3%
